Data published in PubChem BioAssay (EPA / NIEHS).
Results filed as inconclusive are left out. Calls of active or inactive are those of the source. Rule for the calls: active = hit-call score of the fitted dose curve at least 0.9, where 1 is the maximum; inconclusive = response in the unintended direction; inactive = score below 0.9.

Columns and labels:
[1] = system: guinea pig Muscarinic, Peripheral (Mperiperal) Receptor, Non-selective Binding, gene 100379235; assay: NVS_GPCR_gMPeripheral_NonSelective: NovaScreen (NVS) G Protein-Coupled Receptor Assay for guinea pig Muscarinic, Peripheral (Mperiperal) Receptor, Non-selective Binding (AID 2283250)
Method in brief: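 Guinea pig bladder membranes, radioligand binding read 1 h after dosing by filter scintillation counting; loss of signal vs DMSO. Primary duplicate screen at 25 uM, then concentration-response up to 50 uM.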

[2] = target: guinea pig Opioid, Kappa 1 Receptor (OpiateK), OPRK1 (gene 100135587) (UniProt P41144); assay: NVS_GPCR_gOpiateK: NovaScreen (NVS) G Protein-Coupled Receptor Assay for guinea pig Opioid, Kappa 1 Receptor (OpiateK) (AID 2283252);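 note: radioligand displacement from kappa opioid receptor in guinea pig cerebellar membranes; active means reduced radioligand binding relative to DMSO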
Method in brief: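 Guinea pig cerebellar membranes, radioligand displacement with filter-based scintillation counting, 2 h after dosing. Primary screen single concentration 25 uM in duplicate; actives retested in concentration series; loss of binding fitted versus DMSO.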

[3] = target: human Serotonin, 5-Hydroxytryptamine Receptor 6 (5HT6), HTR6 (gene 3362) (UniProt P50406); assay: NVS_GPCR_h5HT6: NovaScreen (NVS) G Protein-Coupled Receptor Assay for human Serotonin, 5-Hydroxytryptamine Receptor 6 (5HT6) (AID 2283253)
Method in brief: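 Radioligand binding to 5HT6 in HEK293-derived membranes, cell-free, 1 h after dosing; bound ligand measured by filter-based scintillation counting. Primary screen in duplicate at 25 uM; actives retested in concentration series.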

[4] = target: human Adrenergic, Alpha 2A Receptor (Adra2A), ADRA2A (gene 150) (UniProt P08913); assay: NVS_GPCR_hAdra2A: NovaScreen (NVS) G Protein-Coupled Receptor Assay for human Adrenergic, Alpha 2A Receptor (Adra2A) (AID 2283257)
Method in brief: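 Radioligand filter-binding was run on HT29-derived membranes, cell-free, read by scintillation counting 1 h after dosing. Primary screening was in duplicate at 25 uM, with concentration series in follow-up. Loss of signal versus DMSO indicates displacement.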

[5] = target: human Adrenergic, Alpha 2c Receptor (Adra2C), ADRA2C (gene 152) (UniProt P18825); assay: NVS_GPCR_hAdra2C: NovaScreen (NVS) G Protein-Coupled Receptor Assay for human Adrenergic, Alpha 2c Receptor (Adra2C) (AID 2283259)
Method in brief: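 Radioligand binding on Sf9-expressed receptor membranes, 1 h after chemical dosing, filter-based scintillation read-out. Loss of binding fitted positively versus DMSO; primary duplicate screen at 25 uM, actives retested in concentration series.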

[6] = target: human Dopamine Receptor D2 (DRD2), DRD2 (gene 1813) (UniProt P14416); assay: NVS_GPCR_hDRD2s: NovaScreen (NVS) G Protein-Coupled Receptor Assay for human Dopamine Receptor D2 (DRD2) (AID 2283266)
Method in brief: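 Radioligand displacement used human DRD2 membranes extracted from CHO cells and was read by filter-based scintillation counting after 1.5 hours. Primary screening was in duplicate at 25 uM. Loss of signal versus DMSO was fitted, with concentration series in follow-up.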

[7] = target: human Serotonin, 5-Hydroxytryptamine Receptor 5A (5HT5A), HTR5A (gene 3361) (UniProt P47898); assay: NVS_GPCR_h5HT5A: NovaScreen (NVS) G Protein-Coupled Receptor Assay for human Serotonin, 5-Hydroxytryptamine Receptor 5A (5HT5A) (AID 2283251)
Method in brief: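 Cell-free radioligand displacement binding on HEK293-derived membrane protein, 1 h incubation, filter-based scintillation counting. Primary screen in duplicate at 25 uM, actives followed in concentration series; loss of signal fitted versus DMSO.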

[8] = target: human Adenosine A1 Receptor (AdoRA1), ADORA1 (gene 134) (UniProt P30542); assay: NVS_GPCR_hAdoRA1: NovaScreen (NVS) G Protein-Coupled Receptor Assay for human Adenosine A1 Receptor (AdoRA1) (AID 2283254)
Method in brief: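 Membranes from human cortical tissue were incubated with radioligand and test chemical for 1 hour, then filtered and counted. Activity was taken as signal loss relative to DMSO, screened at 25 uM in duplicate before concentration-response follow-up.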

[9] = target: human Serotonin, 5-Hydroxytryptamine Receptor 7 (5HT7), HTR7 (gene 3363) (UniProt P34969); assay: NVS_GPCR_h5HT7: NovaScreen (NVS) G Protein-Coupled Receptor Assay for human Serotonin, 5-Hydroxytryptamine Receptor 7 (5HT7) (AID 2283255);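 note: hits reduce specific radioligand binding relative to DMSO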
Method in brief: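 Radioligand displacement on membranes from CHO cells expressing human 5HT7, 1 h incubation, filter-based scintillation counting. Primary screen used a single 25 uM concentration in duplicate; actives were followed up in concentration series.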

[10] = target: human Adenosine A2a Receptor (AdoRA2a), ADORA2A (gene 135) (UniProt P29274); assay: NVS_GPCR_hAdoRA2a: NovaScreen (NVS) G Protein-Coupled Receptor Assay for human Adenosine A2a Receptor (AdoRA2a) (AID 2283256)
Method in brief: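 Radioligand displacement on HEK293-derived membrane protein, cell-free; filter-based scintillation counting 1.5 hours after dosing, loss of signal vs DMSO. Single-point duplicate screen at 25 uM, actives retested in concentration series.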

[11] = target: human Adrenergic, Beta 1 Receptor (Adrb1), ADRB1 (gene 153) (UniProt P08588); assay: NVS_GPCR_hAdrb1: NovaScreen (NVS) G Protein-Coupled Receptor Assay for human Adrenergic, Beta 1 Receptor (Adrb1) (AID 2283258)
Method in brief: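 Cell-free radioligand displacement on receptor from human neuroepithelioma cells; 2 h after dosing, filter-based scintillation counting. Primary screen in duplicate at 25 uM, actives retested in concentration series; loss of signal vs DMSO baseline.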

[12] = target: Type-1 angiotensin II receptor (Homo sapiens) (UniProt P30556); assay: NVS_GPCR_hAT1: NovaScreen (NVS) G Protein-Coupled Receptor Assay for human Angiotensin II receptor type 1 (AT1) (AID 2283263)
Method in brief: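 Membranes from KAN-TS cells; radioligand competitive displacement, 3 h, filtration and scintillation counting. Single-point duplicate screen at 25 uM, then concentration-response up to 50 uM for hits; loss of signal fitted versus DMSO.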

[13] = target: human Dopamine Receptor D4.4 (DRD4.4), DRD4 (gene 1815) (UniProt P21917); assay: NVS_GPCR_hDRD4.4: NovaScreen (NVS) G Protein-Coupled Receptor Assay for human Dopamine Receptor D4.4 (DRD4.4) (AID 2283264)
Method in brief: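 Radioligand displacement on human DRD4.4 from CHO-derived membranes, 1 hour incubation, bound counts read by filtration and scintillation. Primary screen in duplicate at 25 uM; actives followed up in concentration series.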

[14] = system: bovine Histamine 1 Receptor (H1), gene 281231; assay: NVS_GPCR_bH1: NovaScreen (NVS) G Protein-Coupled Receptor Assay for bovine Histamine 1 Receptor (H1) (AID 2283246)
Method in brief: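 Radioligand displacement on bovine cerebellar membranes, 1 h after dosing, filter-based scintillation read-out; loss of signal vs DMSO. Duplicate single-concentration screen at 25 uM, then concentration-response up to 50 uM for hits.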

[15] = target: human Serotonin, 5-Hydroxytryptamine Receptor 2A (5HT2A), HTR2A (gene 3356) (UniProt P28223); assay: NVS_GPCR_h5HT2A: NovaScreen (NVS) G Protein-Coupled Receptor Assay for human Serotonin, 5-Hydroxytryptamine Receptor 2A (5HT2A) (AID 2283249)
Method in brief: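 Human cortex membranes, cell-free radioligand binding; filter-based scintillation read 1.5 h after dosing. Duplicate screen at 25 uM first; displacement of specific binding (loss of signal) versus DMSO.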

[16] = target: human Adrenergic, Beta 3 Receptor (Adrb3), ADRB3 (gene 155) (UniProt P13945); assay: NVS_GPCR_hAdrb3: NovaScreen (NVS) G Protein-Coupled Receptor Assay for human Adrenergic, Beta 3 Receptor (Adrb3) (AID 2283262)
Method in brief: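 Membranes from SK-N-MC cells pretreated with isoproterenol and 8-bromo-cAMP were used in a radioligand competitive displacement binding assay. Binding was read by filter-based scintillation counting 1 hour after dosing. Primary screening was in duplicate at 25 uM, with concentration series in follow-up.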

[17] = target: Beta-2 adrenergic receptor (Homo sapiens) (UniProt P07550); assay: NVS_GPCR_hAdrb2: NovaScreen (NVS) G Protein-Coupled Receptor Assay for human Adrenergic, Beta 2 Receptor (Adrb2) (AID 2283261)
Method in brief: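 Filter-based radioligand binding using receptor prepared from CHO cells, 1 h incubation, scintillation counting. Primary screen in duplicate at 25 uM, actives retested in concentration series; loss of binding relative to DMSO.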

Measured: AC50

human Serotonin, 5-Hydroxytryptamine Receptor 7 (5HT7), HTR7 (gene 3363), sequence (P34969 whole entry, looked up): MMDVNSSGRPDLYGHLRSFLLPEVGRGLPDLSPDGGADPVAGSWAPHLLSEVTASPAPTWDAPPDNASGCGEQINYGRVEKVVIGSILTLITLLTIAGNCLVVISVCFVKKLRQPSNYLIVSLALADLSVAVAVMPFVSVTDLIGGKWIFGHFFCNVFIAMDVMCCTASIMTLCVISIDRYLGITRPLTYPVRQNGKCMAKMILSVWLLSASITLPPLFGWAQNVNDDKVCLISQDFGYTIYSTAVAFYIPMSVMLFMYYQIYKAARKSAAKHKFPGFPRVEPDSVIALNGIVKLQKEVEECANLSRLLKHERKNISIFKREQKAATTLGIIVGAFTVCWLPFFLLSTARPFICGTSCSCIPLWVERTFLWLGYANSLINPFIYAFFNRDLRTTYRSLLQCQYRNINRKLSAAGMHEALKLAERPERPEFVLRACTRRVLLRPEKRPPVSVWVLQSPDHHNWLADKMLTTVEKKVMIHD
human Adrenergic, Beta 3 Receptor (Adrb3), ADRB3 (gene 155), sequence (P13945 whole entry, looked up): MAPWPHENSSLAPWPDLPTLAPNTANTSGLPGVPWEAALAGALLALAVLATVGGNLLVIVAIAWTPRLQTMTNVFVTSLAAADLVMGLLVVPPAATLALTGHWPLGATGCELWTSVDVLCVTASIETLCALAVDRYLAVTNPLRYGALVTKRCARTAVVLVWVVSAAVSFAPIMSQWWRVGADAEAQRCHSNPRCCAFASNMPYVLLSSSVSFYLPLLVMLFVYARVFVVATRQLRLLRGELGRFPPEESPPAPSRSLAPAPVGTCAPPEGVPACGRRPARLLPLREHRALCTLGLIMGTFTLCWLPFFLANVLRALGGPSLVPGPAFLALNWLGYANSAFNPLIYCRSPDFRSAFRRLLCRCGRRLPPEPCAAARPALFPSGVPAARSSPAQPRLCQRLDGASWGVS
human Adenosine A1 Receptor (AdoRA1), ADORA1 (gene 134), sequence (P30542 whole entry, looked up): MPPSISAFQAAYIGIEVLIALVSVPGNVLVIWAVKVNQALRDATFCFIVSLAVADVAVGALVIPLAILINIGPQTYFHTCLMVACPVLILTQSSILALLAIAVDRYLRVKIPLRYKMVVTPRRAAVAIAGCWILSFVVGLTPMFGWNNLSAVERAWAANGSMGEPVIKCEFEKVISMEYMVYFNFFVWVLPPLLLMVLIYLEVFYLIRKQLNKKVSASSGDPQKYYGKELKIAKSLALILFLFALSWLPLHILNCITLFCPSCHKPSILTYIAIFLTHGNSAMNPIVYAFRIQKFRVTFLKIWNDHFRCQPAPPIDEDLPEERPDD
human Dopamine Receptor D2 (DRD2), DRD2 (gene 1813), sequence (P14416 whole entry, looked up): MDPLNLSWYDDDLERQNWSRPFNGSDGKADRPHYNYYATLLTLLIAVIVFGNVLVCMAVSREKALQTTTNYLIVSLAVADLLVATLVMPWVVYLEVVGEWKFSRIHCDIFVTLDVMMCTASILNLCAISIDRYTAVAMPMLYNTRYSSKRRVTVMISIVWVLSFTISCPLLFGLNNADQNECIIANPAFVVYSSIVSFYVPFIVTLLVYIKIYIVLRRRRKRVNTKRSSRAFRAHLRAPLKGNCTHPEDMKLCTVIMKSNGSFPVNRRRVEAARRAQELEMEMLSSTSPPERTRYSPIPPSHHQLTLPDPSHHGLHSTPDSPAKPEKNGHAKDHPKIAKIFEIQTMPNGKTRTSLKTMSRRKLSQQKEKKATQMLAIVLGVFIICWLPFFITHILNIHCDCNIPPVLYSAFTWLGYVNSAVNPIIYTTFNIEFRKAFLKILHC
human Dopamine Receptor D4.4 (DRD4.4), DRD4 (gene 1815), sequence (P21917 whole entry, looked up): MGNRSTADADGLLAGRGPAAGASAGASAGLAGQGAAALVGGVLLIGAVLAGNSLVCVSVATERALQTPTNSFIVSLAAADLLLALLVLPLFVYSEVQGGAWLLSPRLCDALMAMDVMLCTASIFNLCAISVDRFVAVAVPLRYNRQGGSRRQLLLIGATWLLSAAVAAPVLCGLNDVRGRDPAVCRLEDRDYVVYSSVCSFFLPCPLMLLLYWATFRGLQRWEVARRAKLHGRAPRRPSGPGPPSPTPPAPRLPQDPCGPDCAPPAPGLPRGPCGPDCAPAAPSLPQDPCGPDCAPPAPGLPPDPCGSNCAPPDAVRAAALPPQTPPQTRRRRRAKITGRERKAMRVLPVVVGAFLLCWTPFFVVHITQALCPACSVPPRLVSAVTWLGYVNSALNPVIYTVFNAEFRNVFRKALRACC
human Adenosine A2a Receptor (AdoRA2a), ADORA2A (gene 135), sequence (P29274 whole entry, looked up): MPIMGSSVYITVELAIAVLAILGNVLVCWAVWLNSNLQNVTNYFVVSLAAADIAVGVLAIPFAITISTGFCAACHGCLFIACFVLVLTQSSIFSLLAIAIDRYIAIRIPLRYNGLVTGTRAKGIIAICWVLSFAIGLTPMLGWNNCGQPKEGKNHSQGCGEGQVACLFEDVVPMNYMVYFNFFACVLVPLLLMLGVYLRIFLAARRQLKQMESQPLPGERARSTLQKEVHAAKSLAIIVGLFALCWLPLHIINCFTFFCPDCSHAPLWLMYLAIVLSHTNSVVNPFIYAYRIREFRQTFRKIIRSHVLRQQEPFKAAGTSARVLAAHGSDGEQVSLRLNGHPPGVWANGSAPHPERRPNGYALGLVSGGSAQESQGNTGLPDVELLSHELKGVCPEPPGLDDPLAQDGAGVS
human Serotonin, 5-Hydroxytryptamine Receptor 5A (5HT5A), HTR5A (gene 3361), sequence (P47898 whole entry, looked up): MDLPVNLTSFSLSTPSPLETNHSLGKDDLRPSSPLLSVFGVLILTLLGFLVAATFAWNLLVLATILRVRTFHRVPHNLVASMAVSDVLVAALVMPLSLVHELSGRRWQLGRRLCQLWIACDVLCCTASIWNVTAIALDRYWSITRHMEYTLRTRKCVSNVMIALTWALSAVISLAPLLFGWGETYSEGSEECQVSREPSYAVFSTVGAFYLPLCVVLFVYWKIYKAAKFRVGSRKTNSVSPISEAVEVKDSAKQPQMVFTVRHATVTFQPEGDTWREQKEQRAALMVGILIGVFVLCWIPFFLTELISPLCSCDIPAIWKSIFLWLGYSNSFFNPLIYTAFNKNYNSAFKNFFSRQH
human Serotonin, 5-Hydroxytryptamine Receptor 6 (5HT6), HTR6 (gene 3362), sequence (P50406 whole entry, looked up): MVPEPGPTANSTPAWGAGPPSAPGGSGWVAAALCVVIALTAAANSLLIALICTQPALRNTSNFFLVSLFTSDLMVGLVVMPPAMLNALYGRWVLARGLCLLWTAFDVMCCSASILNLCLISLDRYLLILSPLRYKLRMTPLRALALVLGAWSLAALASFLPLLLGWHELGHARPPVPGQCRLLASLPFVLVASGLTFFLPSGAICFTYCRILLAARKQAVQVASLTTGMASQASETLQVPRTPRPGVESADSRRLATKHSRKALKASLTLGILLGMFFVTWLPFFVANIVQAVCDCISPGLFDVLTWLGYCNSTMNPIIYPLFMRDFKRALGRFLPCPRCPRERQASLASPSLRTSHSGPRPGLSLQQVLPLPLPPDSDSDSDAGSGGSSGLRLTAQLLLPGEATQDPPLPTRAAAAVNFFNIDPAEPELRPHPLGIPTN
human Adrenergic, Alpha 2A Receptor (Adra2A), ADRA2A (gene 150), sequence (P08913 whole entry, looked up): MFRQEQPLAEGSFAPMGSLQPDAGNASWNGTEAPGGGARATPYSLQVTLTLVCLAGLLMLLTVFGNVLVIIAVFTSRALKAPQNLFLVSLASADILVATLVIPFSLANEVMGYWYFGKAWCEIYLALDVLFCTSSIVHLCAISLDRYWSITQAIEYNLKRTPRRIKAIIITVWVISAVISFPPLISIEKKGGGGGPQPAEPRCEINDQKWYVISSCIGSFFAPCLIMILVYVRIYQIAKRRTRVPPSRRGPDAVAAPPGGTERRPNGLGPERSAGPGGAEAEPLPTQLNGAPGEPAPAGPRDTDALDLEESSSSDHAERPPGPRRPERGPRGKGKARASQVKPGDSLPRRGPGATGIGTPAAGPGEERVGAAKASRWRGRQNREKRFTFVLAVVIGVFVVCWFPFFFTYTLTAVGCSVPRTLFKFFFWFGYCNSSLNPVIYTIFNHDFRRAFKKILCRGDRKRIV
human Adrenergic, Alpha 2c Receptor (Adra2C), ADRA2C (gene 152), sequence (P18825 whole entry, looked up): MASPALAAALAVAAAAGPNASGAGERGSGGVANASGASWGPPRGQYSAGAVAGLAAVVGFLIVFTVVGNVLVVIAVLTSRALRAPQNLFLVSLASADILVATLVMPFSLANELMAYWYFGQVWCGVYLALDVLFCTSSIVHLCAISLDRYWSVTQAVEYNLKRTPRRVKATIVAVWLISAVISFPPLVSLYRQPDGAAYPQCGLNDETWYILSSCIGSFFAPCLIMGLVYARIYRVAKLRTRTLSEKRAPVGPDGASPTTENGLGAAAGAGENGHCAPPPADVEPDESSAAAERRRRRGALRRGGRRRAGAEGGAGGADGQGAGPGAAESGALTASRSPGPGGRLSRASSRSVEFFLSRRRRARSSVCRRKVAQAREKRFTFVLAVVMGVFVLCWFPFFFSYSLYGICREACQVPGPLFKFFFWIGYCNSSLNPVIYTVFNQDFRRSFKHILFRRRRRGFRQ
guinea pig Opioid, Kappa 1 Receptor (OpiateK), OPRK1 (gene 100135587), sequence (P41144 whole entry, looked up): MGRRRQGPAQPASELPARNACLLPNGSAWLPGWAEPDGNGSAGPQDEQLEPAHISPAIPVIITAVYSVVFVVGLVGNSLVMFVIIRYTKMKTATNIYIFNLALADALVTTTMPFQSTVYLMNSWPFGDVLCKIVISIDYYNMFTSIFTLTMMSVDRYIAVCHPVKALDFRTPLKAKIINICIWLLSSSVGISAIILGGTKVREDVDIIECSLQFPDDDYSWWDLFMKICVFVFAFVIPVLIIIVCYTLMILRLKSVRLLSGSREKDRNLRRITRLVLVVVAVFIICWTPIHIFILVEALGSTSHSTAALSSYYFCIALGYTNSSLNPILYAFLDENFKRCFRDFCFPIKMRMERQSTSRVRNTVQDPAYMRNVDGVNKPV

COc1cc(C(C)C)c2c(c1)S(=O)(=O)N(COc1cc(=O)n3cccc(OCCN4CCCCC4)c3n1)C2=O
active: [1] 2.22 µM | [2] 5.55 µM | [3] 2.55 µM | [4] 2.83 µM | [5] 0.424 µM | [6] 1.6 µM

C=CCc1cc(S(=O)(=O)c2ccc(O)c(CC=C)c2)ccc1O
active: [7] 25 µM | [3] 0.0408 µM | [8] 3.19 µM | [9] 9.39 µM | [10] 15.6 µM | [11] 20.1 µM | [5] 8.06 µM | [12] 17.1 µM | [13] 25 µM | [6] 33.1 µM

NC(=O)N1c2ccccc2C=Cc2ccccc21
active: [8] 7.33 µM
inactive: [14]

CCn1nc(C)c2c1C(=O)NCC(c1ccc(O)cc1)=N2
active: [9] 25 µM | [10] 10.2 µM
inactive: [15] | [2] | [3] | [8] | [4] | [5] | [16]

CCc1ccc(O)c(C(C)(C)C)c1
inactive: [10] | [6]

c1ccc2cc3ccccc3cc2c1
inactive: [3]

CC(C)C(=O)Nc1ccc([N+](=O)[O-])c(C(F)(F)F)c1
active: [3] 4.5 µM
inactive: [8]

CCCCCCCCN(C)C
inactive: [1] | [3] | [16]
active: [9] 6.63 µM

c1ccc(C(O[C@@H]2CCCN(CCc3ccc4c(c3)OCO4)C2)c2ccccc2)cc1
active: [15] 10.1 µM | [1] 0.0261 µM | [7] 25 µM | [2] 3.06 µM | [3] 25 µM | [8] 20.7 µM | [9] 0.99 µM | [4] 18 µM | [11] 25 µM | [5] 2.51 µM | [17] 13.5 µM | [13] 14.8 µM | [6] 5.47 µM
inactive: [16]

O=S(=O)(O)c1ccc(N=Nc2c(O)ccc3cc(S(=O)(=O)O)ccc23)cc1
active: [10] 35 µM | [13] 32 µM | [6] 8.72 µM
inactive: [7] | [2] | [8] | [9] | [4]
